Laboratory results published in PubChem BioAssay (NCI).
This is part of a sample that, as a whole, favours compounds with a hit. Of some 79,000 tested, about 15% had one in any assay. A number with no mark means an inactive call. Active and inactive are the calls of the source. Rule as the data show it: active = growth inhibition above about 70%; inactive = the rest.

What was measured:
[1] = NCI Yeast Anticancer Drug Screen. Data for the rad50 strain (AID 155);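 also: 0% = growth of vehicle-only cultures of the same strain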; conditions: S. cerevisiae rad50 strain growth inhibition, hits give high values
Outline: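 Readout: growth inhibition relative to vehicle-treated cultures. Compound exposure was carried out in a genetically defined yeast strain deficient in DNA damage repair.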

[2] = NCI Yeast Anticancer Drug Screen. Data for the mec2-1 strain (AID 157); conditions: S. cerevisiae mec2-1 strain, hits give high values
Outline: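 Each compound was tested on mec2-1 yeast, a strain altered in DNA damage repair or cell cycle control. Growth inhibition is reported relative to vehicle.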

[3] = NCI Yeast Anticancer Drug Screen. Data for the sgs1 mgt1 strain (AID 161);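 also: 0% = growth of cultures given vehicle only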; conditions: S. cerevisiae sgs1 mgt1 strain, hits give high values
Outline: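 Mutant yeast exposed to compound; growth scored against vehicle-only wells.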

[4] = NCI Yeast Anticancer Drug Screen. Data for the cln2 rad14 strain (AID 165);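 also: 0% = growth equal to vehicle treated cultures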; conditions: S. cerevisiae cln2 rad14 strain, hits give high values
Outline: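 Test compounds were added to cln2 rad14 yeast cultures; inhibition of growth was then determined by comparison with vehicle treatment.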

[5] = NCI Yeast Anticancer Drug Screen. Data for the bub3 strain (AID 167); conditions: S. cerevisiae bub3 mutant strain, hits give high values
Outline: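 Readout: yeast growth inhibition, expressed relative to vehicle-only wells. The test organism is a mutant strain from a panel with lesions in DNA repair or checkpoint genes.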

[6] = NCI Yeast Anticancer Drug Screen. Data for the mlh1 rad18 strain (AID 175); conditions: S. cerevisiae mlh1 rad18 strain growth inhibition, hits give high values
Outline: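 Inhibition values reflect reduced growth of mutant yeast versus vehicle-treated controls following compound exposure; the mutations affect DNA damage repair.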

[7] = at 5.0 µM (retest, dose inferred, filed as 0.5)
[8] = at 50.0 µM (retest, dose inferred, filed as 5.0)

SMILES	growth inhibition [1, 7]	growth inhibition [1, 8]	growth inhibition ([1]; at 50.0 µM)	growth inhibition [2, 7]	growth inhibition [2, 8]	growth inhibition ([2]; at 50.0 µM)	growth inhibition [3, 7]	growth inhibition [3, 8]	growth inhibition ([3]; at 50.0 µM)	growth inhibition [4, 7]	growth inhibition [4, 8]	growth inhibition ([4]; at 50.0 µM)	growth inhibition [5, 7]	growth inhibition [5, 8]	growth inhibition ([5]; at 50.0 µM)	growth inhibition [6, 7]	growth inhibition [6, 8]	growth inhibition ([6]; at 50.0 µM)
C1=C(c2ccccc2)CCc2c1ccc1ccccc21	5%	-8%	-3.45%	-6%	3%	-10.8%	1%	16%	0%	-9%	-10%	4.35%	7%	10%	16%	-1%	21%	5.7%
ClC(Cl)(Cl)C(NCCN1CCOCC1)c1ccccc1 (stereo not given)	99% (active)	88% (active)	80% (active)	100% (active)	99% (active)	61.7%	100% (active)	98% (active)	84.5% (active)	66%	55%	78.8% (active)	98% (active)	97% (active)	66.3%	99% (active)	98% (active)	78.7% (active)
O=C(CC[P+](c1ccccc1)(c1ccccc1)c1ccccc1)c1ccccc1	10%	78% (active)	94.8% (active)	6%	92% (active)	94.8% (active)	4%	74% (active)	86.2% (active)	-3%	71% (active)	95.6% (active)	7%	79% (active)	94.8% (active)	3%	84% (active)	93.1% (active)
COc1ncc(Br)cc1C(=O)NCCc1ccc(S(=O)(=O)NC(=O)NC2CCCCC2)cc1	4%	96% (active)	92.8% (active)	5%	94% (active)	95.5% (active)	-1%	94% (active)	95.3% (active)	5%	96% (active)	96.2% (active)	18%	97% (active)	94.2% (active)	11%	94% (active)	94.9% (active)
Clc1ccc([I+]c2cccs2)cc1	37%	97% (active)	98% (active)	51%	99% (active)	98.7% (active)	45%	98% (active)	8.95%	33%	97% (active)	97.7% (active)	66%	97% (active)	98% (active)	72% (active)	98% (active)	99% (active)
O=P1(Cc2ccccc2)c2ccccc2-c2ccccc21	-21%	99% (active)	85.6% (active)	-17%	99% (active)	91.1% (active)	-24%	97% (active)	88.9% (active)	-18%	96% (active)	89.4% (active)	-33%	99% (active)	88.7% (active)	4%	99% (active)	84.3% (active)
Cc1scnc1C(C#N)(c1ccccc1)c1ccccc1	9%	97% (active)	98.5% (active)	4%	98% (active)	98.5% (active)	4%	98% (active)	98.7% (active)	8%	98% (active)	98.5% (active)	9%	97% (active)	98.8% (active)	7%	97% (active)	98.5% (active)
CC12OC1C(=O)c1ccccc1C2=O (stereo not given)	4%	85% (active)	88.5% (active)	15%	93% (active)	92.1% (active)	9%	87% (active)	89.9% (active)	19%	65%	57.6%	9%	96% (active)	90.9% (active)	-2%	95% (active)	81.6% (active)
ONC1=Nc2ccccc2OCc2cc(Br)c(Br)cc2COc2ccccc2N=C1NO	22%	96% (active)	88% (active)	19%	98% (active)	91.1% (active)	18%	89% (active)	91.5% (active)	-1%	81% (active)	89.4% (active)	13%	91% (active)	90.9% (active)	31%	97% (active)	87.9% (active)
CCCN(CCC)C(=O)c1cccc2ccccc12	3%	7%	6.8%	4%	6%	-19.1%	1%	9%	44.5%	3%	22%	-1.9%	6%	28%	27.2%	6%	7%	7.5%
CC(C)(C)Oc1ccc(CC(NC(=O)OCC2c3ccccc3-c3ccccc32)C(=O)O)cc1 (stereo not given)	9%	95% (active)	90.6% (active)	-11%	97% (active)	93.2% (active)	-9%	98% (active)	90.5% (active)	33%	96% (active)	91.7% (active)	-7%	97% (active)	89.2% (active)	-3%	96% (active)	90.3% (active)
N#CC1=CN(Cc2ccccc2)C(C#Cc2ccccc2)C=C1 (stereo not given)	1%	-1%	58.9%	-1%	9%	88.2% (active)	2%	8%	82.2% (active)	-2%	-7%	15.4%	-2%	0%	91% (active)	-2%	4%	83.2% (active)
CCN(CC)CCN(C)c1ccc(CO)c2c1C(=O)c1ccccc1S2=O (stereo not given)	5%	74% (active)	95.8% (active)	-3%	28%	60.9%	-5%	78% (active)	96.3% (active)	2%	23%	33.5%	2%	9%	82.4% (active)	-1%	73% (active)	97.9% (active)
CC(COC(=O)C(c1ccccc1)C1C=CCCC1)CN1CCCC1 (stereo not given)	-1%	60%	70.4% (active)	18%	51%	46.8%	21%	61%	72.8% (active)	4%	34%	86.5% (active)	0%	36%	74.5% (active)	35%	74% (active)	90.3% (active)
O=C(O)c1cc(C(=O)O)c(C(=O)O)cc1C(=O)O.[NH-]C1CCCC1.[NH-]C1CCCC1.[NH-]C1CCCC1.[NH-]C1CCCC1.[Pt+2].[Pt+2]	4%	99% (active)	99.5% (active)	10%	100% (active)	99.6% (active)	15%	99% (active)	99.5% (active)	0%	99% (active)	99% (active)	-1%	99% (active)	99% (active)	16%	99% (active)	99% (active)
O=[N+]([O-])/C=C/c1cc2c(ccc3ccccc32)[nH]1	61%	98% (active)	82.7% (active)	94% (active)	95% (active)	92.2% (active)	88% (active)	98% (active)	94.5% (active)	37%	92% (active)	93.3% (active)	96% (active)	98% (active)	90.7% (active)	87% (active)	97% (active)	89% (active)
CCCCCCCCCCCCCCNC(=O)C[N+](C)(C)Cc1ccccc1	99% (active)	99% (active)	99.5% (active)	99% (active)	100% (active)	99.7% (active)	99% (active)	99% (active)	99.3% (active)	99% (active)	99% (active)	99.5% (active)	99% (active)	99% (active)	99.4% (active)	99% (active)	99% (active)	99.6% (active)
COc1ccc(/C(=C/CN2CCC3CCC(C3)C2)c2ccccc2)cc1 (stereo not given)	-3%	-17%	40.9%	5%	-11%	14.6%	-31%	-27%	50.8%	-6%	-19%	12.9%	-3%	11%	17.6%	-13%	-34%	12.7%
NC(=S)SCCC(=O)O	-2%	4%	-31.1%	-6%	-21%	-41.5%	-10%	-14%	-3.95%	-3%	-4%	40.1%	-11%	-19%	-21.9%	-16%	-4%	2.85%
O=C1c2cc(F)ccc2-c2c(F)cc(F)c(F)c21	8%	7%	82.3% (active)	6%	5%	55.9%	2%	4%	41%	3%	-6%	34.9%	-7%	-14%	5.95%	4%	7%	46.8%
